# Inconclusive results are not listed. Active and inactive are the calls of the source. The calls were made as follows: active = hit-call score of the fitted dose curve at least 0.9, where 1 is the maximum; inconclusive = response in the unintended direction; inactive = score below 0.9.
# Tests used:
# [1] = target: rat Gamma-Aminobutyric Acid Type B Receptor (GABBR), Gabbr1 (gene 81657) (UniProt Q9Z0U4); assay: NVS_GPCR_rGABBR: NovaScreen (NVS) G Protein-Coupled Receptor Assay for rat Gamma-Aminobutyric Acid Type B Receptor (GABBR) (AID 2283301)
# Method in brief: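 Radioligand displacement on rat cortical membranes, 1 h, filter-based scintillation counting. Primary screen at 25 uM in duplicate; compounds passing threshold re-tested in concentration-response up to 50 uM; loss of binding fitted against DMSO.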
# [2] = target: human Opioid Receptor Mu (Opiate Mu), OPRM1 (gene 4988) (UniProt P35372); assay: NVS_GPCR_hOpiate_mu: NovaScreen (NVS) G Protein-Coupled Receptor Assay for human Opioid Receptor Mu (Opiate Mu) (AID 2283290);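 also: hits lower bound tracer signal versus DMSO meaning displacement of the ligand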
# Method in brief: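 Here, radioligand binding to CHO-extracted receptor was measured after 2.5 h using filter-based scintillation detection. Initial single-concentration screening used 25 uM in duplicate with plate controls; confirmed actives went to concentration-response testing.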
# [3] = target: rat Corticotropin Releasing Factor Receptor (CRF), Crhr1 (gene 58959) (UniProt P35353); assay: NVS_GPCR_rCRF: NovaScreen (NVS) G Protein-Coupled Receptor Assay for rat Corticotropin Releasing Factor Receptor (CRF) (AID 2283300)
# Method in brief: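 Rat cortical membranes used as receptor source in a radioligand competitive displacement binding assay; scintillation read 2 h after dosing. Primary screen run in duplicate at 25 uM; loss of signal versus DMSO baseline indicates binding.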
# [4] = target: guinea pig Serotonin, 5-Hydroxytryptamine Receptor 4 (5HT4), HTR4 (gene 100135548) (UniProt O70528); assay: NVS_GPCR_g5HT4: NovaScreen (NVS) G Protein-Coupled Receptor Assay for guinea pig Serotonin, 5-Hydroxytryptamine Receptor 4 (5HT4) (AID 2283294)
# Method in brief: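 Guinea pig striatal membranes; radioligand competitive displacement, filtration and scintillation counting after 1 h. Primary screen in duplicate at 25 uM; actives then tested in concentration series; loss of binding signal fitted relative to DMSO.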
# [5] = target: rat Histamine Receptor (H3), Hrh3 (gene 85268) (UniProt Q9QYN8); assay: NVS_GPCR_rH3: NovaScreen (NVS) G Protein-Coupled Receptor Assay for rat Histamine Receptor (H3) (AID 2283303)
# Method in brief: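 Rat forebrain membranes incubated 1 h with compound; radioligand displacement measured by filter-based scintillation counting. Single-concentration duplicates at 25 µM, then concentration-response up to 50 µM, relative to DMSO.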
# Adra2b (gene 24174) = Adra2b (gene 24174) (UniProt P19328); assay: NVS_GPCR_rmAdra2B: NovaScreen (NVS) G Protein-Coupled Receptor Assay for hybird cells Adrenergic, Alpha 2B Receptor (Adra2B) (AID 2283306)
# Method in brief: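 Radioligand filter-binding assay on membrane proteins from neuroglioma/blastoma hybrid cells (rodent), 1 h after dosing; scintillation counting, loss of signal vs DMSO. Primary screen in duplicate at 25 uM, actives then run in concentration series.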
# [6] = target: human Neonicotinoid receptor (NNR), CHRNA2 (gene 1135) (UniProt Q15822); assay: NVS_LGIC_hNNR_NBungSens: NovaScreen (NVS) Ligand-Gated Ion Channel Assay for human Neonicotinoid receptor (NNR) (AID 2283313)
# Method in brief: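 Radioligand displacement on human neuroblastoma membranes, 2 h, filter-based scintillation counting. Primary screen in duplicate at 25 uM; chemicals passing threshold (e.g. 30% inhibition) run singleton concentration-response to 50 uM; loss of binding fitted versus DMSO.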
# [7] = target: rat Serotonin, 5-Hydroxytryptamine Receptor (5HT), Non-Selective Binding, Htr1a (gene 24473) (UniProt P19327); assay: NVS_GPCR_r5HT_NonSelective: NovaScreen (NVS) G Protein-Coupled Receptor Assay for rat Serotonin, 5-Hydroxytryptamine Receptor (5HT), Non-Selective Binding (AID 2283295)
# Method in brief: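 Radioligand displacement on rat cortical membranes, 1 h incubation, filter-based scintillation counting. Primary duplicates at 25 uM, actives retested in concentration series; loss of signal fitted against DMSO as baseline.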
# [8] = target: rat Adrenergic, Alpha 1A Receptor (Adra1A), Adra1a (gene 29412) (UniProt P43140); assay: NVS_GPCR_rAdra1A: NovaScreen (NVS) G Protein-Coupled Receptor Assay for rat Adrenergic, Alpha 1A Receptor (Adra1A) (AID 2283296)
# Method in brief: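 Rat cortical membranes pretreated with chlorethyl clonidine; competitive radioligand displacement, 1 h. Filter-based scintillation counting. Primary screen in duplicate at 25 uM, actives followed in concentration series.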
# [9] = test system: rat Adrenergic, Alpha 1B Receptor (Adra1B), gene 24173; assay: NVS_GPCR_rAdra1B: NovaScreen (NVS) G Protein-Coupled Receptor Assay for rat Adrenergic, Alpha 1B Receptor (Adra1B) (AID 2283297)
# Method in brief: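 Rat liver membranes, radioligand displacement with filter-based scintillation detection, 1 h incubation. Primary screen in duplicate at 25 uM; actives retested in concentration series; activity relative to DMSO.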
# [10] = target: rat Neurokinin-1 Receptor (NK1), Tacr1 (gene 24807) (UniProt P14600); assay: NVS_GPCR_rNK1: NovaScreen (NVS) G Protein-Coupled Receptor Assay for rat Neurokinin-1 Receptor (NK1) (AID 2283309)
# Method in brief: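 Rat submaxillary gland membranes; radioligand displacement read by filter-based scintillation counting after 1 h. Primary screen in duplicate at 25 uM; actives retested in concentration series; loss of binding fitted versus DMSO.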
# [11] = target: rat Neurokinin-3 Receptor (NK3), Tacr3 (gene 24808) (UniProt P16177); assay: NVS_GPCR_rNK3: NovaScreen (NVS) G Protein-Coupled Receptor Assay for rat Neurokinin-3 Receptor (NK3) (AID 2283310)
# Method in brief: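 Rat cortical membranes; radioligand binding with filtration and scintillation counting, 2 h after dosing. Primary screen in duplicate at 25 uM, then concentration-response up to 50 uM; loss of binding signal relative to DMSO.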
# [12] = target: rat Opioid Receptor, Non-selective Sodium (Na+) Binding, Oprm1 (gene 25601) (UniProt P33535); assay: NVS_GPCR_rOpiate_NonSelectiveNa: NovaScreen (NVS) G Protein-Coupled Receptor Assay for rat Opioid Receptor, Non-selective Sodium (Na+) Binding (AID 2283311)
# Method in brief: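 Rat forebrain membranes, radioligand displacement with filter scintillation counting, 1.5 h incubation. Screened in duplicate at 25 µM; hits then run in concentration-response up to 50 µM; loss of binding fitted versus DMSO.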
# [13] = test system: guinea pig Atrionatriuretic Peptide Receptor A (ANPA), gene 100135578; assay: NVS_GPCR_gANPA: NovaScreen (NVS) G Protein-Coupled Receptor Assay for guinea pig Atrionatriuretic Peptide Receptor A (ANPA) (AID 2283291)
# Method in brief: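 Radioligand binding to guinea pig cerebellar membranes was measured after 1 h by filter-based scintillation counting. Chemicals were tested in duplicate at 25 uM, with hits run in concentration-response to a maximum of 50 uM. Binding loss was fitted against DMSO.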
# [14] = target: rat Glutamate Metabotropic Receptor 5 (MGluR5), Grm5 (gene 24418) (UniProt P31424); assay: NVS_GPCR_rmMGluR5: NovaScreen (NVS) G Protein-Coupled Receptor Assay for rat Glutamate Metabotropic Receptor 5 (MGluR5) (AID 2283307)
# Method in brief: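 Rat whole-brain membrane preparation; filter-based radioligand binding read by scintillation counting, 1.5 h after dosing. Single-point screen at 25 uM in duplicate; hits over threshold (e.g. 30% inhibition) retested in concentration-response up to 50 uM; loss of signal vs DMSO.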
# [15] = target: rat Adrenergic Receptor, Beta (Adrb), Non-selective Binding, Adrb1 (gene 24925) (UniProt P18090); assay: NVS_GPCR_rAdrb_NonSelective: NovaScreen (NVS) G Protein-Coupled Receptor Assay for rat Adrenergic Receptor, Beta (Adrb), Non-selective Binding (AID 2283298)
# Method in brief: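 Non-selective beta-adrenergic radioligand binding in rat cortical membranes, 1 h incubation, filter-based scintillation read-out. Primary screen 25 uM in duplicate; hits retested in concentration-response up to 50 uM, DMSO baseline.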
# Sequence of rat Gamma-Aminobutyric Acid Type B Receptor (GABBR), Gabbr1 (gene 81657) (Q9Z0U4 whole entry, looked up): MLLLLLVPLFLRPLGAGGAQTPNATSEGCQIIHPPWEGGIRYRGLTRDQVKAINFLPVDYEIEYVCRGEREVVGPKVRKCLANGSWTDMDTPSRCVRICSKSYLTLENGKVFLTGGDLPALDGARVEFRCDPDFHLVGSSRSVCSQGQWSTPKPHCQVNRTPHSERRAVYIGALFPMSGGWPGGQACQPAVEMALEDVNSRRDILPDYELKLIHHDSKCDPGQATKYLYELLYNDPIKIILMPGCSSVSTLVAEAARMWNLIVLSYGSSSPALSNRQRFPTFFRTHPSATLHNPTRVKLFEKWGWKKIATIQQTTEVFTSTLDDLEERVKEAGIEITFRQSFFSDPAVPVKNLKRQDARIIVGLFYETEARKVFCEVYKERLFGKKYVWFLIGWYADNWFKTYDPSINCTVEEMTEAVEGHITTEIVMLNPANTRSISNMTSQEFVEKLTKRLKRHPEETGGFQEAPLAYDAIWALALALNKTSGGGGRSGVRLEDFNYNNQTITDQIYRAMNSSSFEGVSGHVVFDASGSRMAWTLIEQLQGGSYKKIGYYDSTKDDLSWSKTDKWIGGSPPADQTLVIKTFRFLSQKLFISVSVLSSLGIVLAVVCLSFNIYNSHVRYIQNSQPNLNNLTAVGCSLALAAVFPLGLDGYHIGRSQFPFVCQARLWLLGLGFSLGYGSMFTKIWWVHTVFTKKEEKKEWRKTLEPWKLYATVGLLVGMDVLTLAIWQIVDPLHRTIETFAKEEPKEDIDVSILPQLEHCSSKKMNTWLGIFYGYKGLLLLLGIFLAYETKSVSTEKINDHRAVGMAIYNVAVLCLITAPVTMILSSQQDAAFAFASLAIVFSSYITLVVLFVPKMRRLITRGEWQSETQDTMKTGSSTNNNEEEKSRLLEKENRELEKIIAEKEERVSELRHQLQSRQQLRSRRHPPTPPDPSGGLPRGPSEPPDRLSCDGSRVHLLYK
# Sequence of Adra2b (gene 24174) (P19328 whole entry, looked up): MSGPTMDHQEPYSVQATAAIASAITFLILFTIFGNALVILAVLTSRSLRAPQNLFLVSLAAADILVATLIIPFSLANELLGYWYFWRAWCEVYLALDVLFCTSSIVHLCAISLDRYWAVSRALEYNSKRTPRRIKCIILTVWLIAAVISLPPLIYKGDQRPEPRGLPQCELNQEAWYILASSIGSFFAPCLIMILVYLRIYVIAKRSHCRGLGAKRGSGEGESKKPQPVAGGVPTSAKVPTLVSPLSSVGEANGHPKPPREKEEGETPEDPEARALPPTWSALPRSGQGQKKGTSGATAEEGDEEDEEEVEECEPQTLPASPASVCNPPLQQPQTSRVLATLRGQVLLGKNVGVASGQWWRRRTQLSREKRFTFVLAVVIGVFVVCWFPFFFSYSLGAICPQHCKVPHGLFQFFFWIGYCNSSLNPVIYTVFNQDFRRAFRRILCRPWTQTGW
# Sequence of rat Neurokinin-1 Receptor (NK1), Tacr1 (gene 24807) (P14600 whole entry, looked up): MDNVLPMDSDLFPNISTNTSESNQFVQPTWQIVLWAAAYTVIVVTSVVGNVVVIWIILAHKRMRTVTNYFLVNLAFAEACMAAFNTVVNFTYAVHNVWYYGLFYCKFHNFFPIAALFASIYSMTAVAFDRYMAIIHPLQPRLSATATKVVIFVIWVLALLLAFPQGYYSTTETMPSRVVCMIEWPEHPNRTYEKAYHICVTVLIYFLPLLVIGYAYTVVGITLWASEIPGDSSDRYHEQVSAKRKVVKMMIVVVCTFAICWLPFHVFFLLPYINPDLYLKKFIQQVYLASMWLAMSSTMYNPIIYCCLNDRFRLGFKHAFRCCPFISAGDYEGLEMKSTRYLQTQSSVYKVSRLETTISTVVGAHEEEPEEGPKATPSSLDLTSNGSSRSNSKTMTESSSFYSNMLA
# Sequence of human Opioid Receptor Mu (Opiate Mu), OPRM1 (gene 4988) (P35372 whole entry, looked up): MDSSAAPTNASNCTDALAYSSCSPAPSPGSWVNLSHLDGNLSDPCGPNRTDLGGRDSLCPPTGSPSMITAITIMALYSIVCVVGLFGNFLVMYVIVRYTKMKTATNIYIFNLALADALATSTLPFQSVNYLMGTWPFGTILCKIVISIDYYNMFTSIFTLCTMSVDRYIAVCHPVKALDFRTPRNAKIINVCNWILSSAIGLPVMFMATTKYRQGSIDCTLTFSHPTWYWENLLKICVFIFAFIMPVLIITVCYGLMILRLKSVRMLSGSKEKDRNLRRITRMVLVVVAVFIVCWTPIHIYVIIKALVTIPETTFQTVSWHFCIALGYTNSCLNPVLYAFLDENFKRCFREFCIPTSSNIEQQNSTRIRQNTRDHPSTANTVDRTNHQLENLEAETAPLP
# Sequence of rat Serotonin, 5-Hydroxytryptamine Receptor (5HT), Non-Selective Binding, Htr1a (gene 24473) (P19327 whole entry, looked up): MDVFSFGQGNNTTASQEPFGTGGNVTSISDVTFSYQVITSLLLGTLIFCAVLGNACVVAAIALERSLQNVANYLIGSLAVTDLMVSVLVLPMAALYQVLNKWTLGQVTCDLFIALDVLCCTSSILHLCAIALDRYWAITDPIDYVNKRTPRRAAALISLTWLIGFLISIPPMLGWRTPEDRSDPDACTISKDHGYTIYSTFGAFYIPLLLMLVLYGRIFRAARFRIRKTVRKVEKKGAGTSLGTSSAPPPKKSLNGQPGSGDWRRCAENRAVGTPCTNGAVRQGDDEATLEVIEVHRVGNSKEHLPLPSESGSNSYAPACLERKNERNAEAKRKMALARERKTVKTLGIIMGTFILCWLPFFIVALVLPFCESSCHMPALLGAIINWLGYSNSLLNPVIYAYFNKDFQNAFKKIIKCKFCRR
# Sequence of rat Neurokinin-3 Receptor (NK3), Tacr3 (gene 24808) (P16177 whole entry, looked up): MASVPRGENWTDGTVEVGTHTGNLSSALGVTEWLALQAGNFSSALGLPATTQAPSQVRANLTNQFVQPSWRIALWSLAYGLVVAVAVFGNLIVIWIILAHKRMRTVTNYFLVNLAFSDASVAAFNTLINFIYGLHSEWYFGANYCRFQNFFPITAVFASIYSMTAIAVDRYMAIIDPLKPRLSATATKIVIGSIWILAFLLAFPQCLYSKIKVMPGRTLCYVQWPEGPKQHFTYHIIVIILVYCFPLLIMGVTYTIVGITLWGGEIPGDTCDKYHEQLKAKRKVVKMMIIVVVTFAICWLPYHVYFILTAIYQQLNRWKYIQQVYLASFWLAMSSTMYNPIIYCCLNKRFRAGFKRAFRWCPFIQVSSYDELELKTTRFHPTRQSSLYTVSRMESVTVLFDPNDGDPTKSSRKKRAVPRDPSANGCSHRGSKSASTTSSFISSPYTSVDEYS
# Sequence of rat Adrenergic Receptor, Beta (Adrb), Non-selective Binding, Adrb1 (gene 24925) (P18090 whole entry, looked up): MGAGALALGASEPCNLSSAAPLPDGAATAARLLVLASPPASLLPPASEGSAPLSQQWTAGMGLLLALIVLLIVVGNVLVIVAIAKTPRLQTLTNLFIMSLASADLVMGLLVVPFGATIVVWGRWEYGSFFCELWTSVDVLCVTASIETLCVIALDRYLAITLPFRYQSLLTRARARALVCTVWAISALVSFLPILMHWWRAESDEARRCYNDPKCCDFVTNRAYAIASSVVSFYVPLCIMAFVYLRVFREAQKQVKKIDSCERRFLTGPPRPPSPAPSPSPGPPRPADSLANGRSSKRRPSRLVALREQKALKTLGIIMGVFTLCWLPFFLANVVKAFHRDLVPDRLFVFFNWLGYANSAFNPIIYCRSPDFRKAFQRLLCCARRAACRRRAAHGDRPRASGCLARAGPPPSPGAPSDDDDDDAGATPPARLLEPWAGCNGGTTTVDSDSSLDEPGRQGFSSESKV
# Sequence of guinea pig Serotonin, 5-Hydroxytryptamine Receptor 4 (5HT4), HTR4 (gene 100135548) (O70528 whole entry, looked up): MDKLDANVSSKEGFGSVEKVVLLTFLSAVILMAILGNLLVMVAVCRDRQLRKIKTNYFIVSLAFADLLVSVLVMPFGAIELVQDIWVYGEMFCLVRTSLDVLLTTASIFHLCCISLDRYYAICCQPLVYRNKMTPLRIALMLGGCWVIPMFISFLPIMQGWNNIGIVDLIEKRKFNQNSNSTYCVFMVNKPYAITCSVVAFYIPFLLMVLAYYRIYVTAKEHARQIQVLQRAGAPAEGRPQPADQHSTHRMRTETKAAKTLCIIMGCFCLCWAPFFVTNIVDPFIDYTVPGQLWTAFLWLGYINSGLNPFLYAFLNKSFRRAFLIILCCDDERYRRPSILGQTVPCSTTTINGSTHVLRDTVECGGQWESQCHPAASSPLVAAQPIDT
# Sequence of rat Adrenergic, Alpha 1A Receptor (Adra1A), Adra1a (gene 29412) (P43140 whole entry, looked up): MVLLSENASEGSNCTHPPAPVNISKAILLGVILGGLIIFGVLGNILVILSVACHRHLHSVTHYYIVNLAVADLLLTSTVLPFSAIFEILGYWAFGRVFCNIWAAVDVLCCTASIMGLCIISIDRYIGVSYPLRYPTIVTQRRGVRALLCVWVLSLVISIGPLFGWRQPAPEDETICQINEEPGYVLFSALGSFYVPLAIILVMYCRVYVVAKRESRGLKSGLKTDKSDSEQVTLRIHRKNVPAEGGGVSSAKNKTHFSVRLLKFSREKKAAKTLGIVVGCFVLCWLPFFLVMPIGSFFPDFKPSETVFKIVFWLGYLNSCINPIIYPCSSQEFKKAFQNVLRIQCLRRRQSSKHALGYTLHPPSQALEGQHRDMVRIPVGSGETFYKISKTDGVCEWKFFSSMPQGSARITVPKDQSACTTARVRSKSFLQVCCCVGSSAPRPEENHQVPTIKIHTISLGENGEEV
# Sequence of human Neonicotinoid receptor (NNR), CHRNA2 (gene 1135) (Q15822 whole entry, looked up): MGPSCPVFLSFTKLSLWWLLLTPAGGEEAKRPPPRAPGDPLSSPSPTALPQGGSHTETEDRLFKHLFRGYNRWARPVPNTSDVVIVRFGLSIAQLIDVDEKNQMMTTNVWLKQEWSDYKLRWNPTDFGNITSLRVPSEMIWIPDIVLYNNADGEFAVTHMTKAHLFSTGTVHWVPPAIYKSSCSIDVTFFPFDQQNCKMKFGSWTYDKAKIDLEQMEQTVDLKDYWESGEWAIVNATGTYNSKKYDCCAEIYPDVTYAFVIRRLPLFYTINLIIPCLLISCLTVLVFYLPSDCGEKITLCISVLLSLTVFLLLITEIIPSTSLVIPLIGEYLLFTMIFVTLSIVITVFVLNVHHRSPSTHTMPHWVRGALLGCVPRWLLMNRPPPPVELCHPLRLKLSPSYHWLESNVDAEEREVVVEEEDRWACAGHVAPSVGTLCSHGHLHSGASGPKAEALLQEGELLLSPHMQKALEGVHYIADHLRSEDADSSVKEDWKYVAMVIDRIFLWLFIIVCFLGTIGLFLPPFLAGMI
smiles,measurement,setting,value
CC(C)(O)c1cnn2c(-c3ccc(F)c(-c4c(F)cccc4C#N)c3)cnc2n1,outcome,[1],inactive
COP(=S)(OC)SCN1C(=O)c2ccccc2C1=O,outcome,[2],inactive
Nc1ccc(Cl)cc1N,AC50,[2],39.5 µM (active)
N#CC(Br)(Br)C(N)=O,outcome,[2],inactive
COC(=O)c1ccccc1N,outcome,[3],inactive
O=C(Oc1ccc(Br)cc1)N1CCN2CCC1CC2,AC50,[4],14.8 µM (active)
same,AC50,[5],0.851 µM (active)
same,outcome,Adra2b (gene 24174),inactive
same,AC50,[6],8.47 µM (active)
O=C(N[C@H](c1ccccc1)[C@@H]1CN2CCC1CC2)c1c(Cl)ccc(C(F)(F)F)c1Cl,AC50,[2],10.1 µM (active)
same,AC50,[7],37.5 µM (active)
same,AC50,[8],18.1 µM (active)
same,AC50,[9],14.9 µM (active)
same,AC50,[10],37.5 µM (active)
same,AC50,[11],28.9 µM (active)
same,AC50,[12],37.5 µM (active)
C[N+](C)(C)CC1CO1 (configuration not stated),outcome,[1],inactive
CC(C)(C)C(O)(CCc1ccc(Cl)cc1)Cn1cncn1 (configuration not stated),outcome,Adra2b (gene 24174),inactive
same,AC50,[10],12.9 µM (active)
Clc1ccc(C(c2ccc(Cl)cc2)C(Cl)(Cl)Cl)cc1,outcome,[10],inactive
CCNS(=O)(=O)C(F)(F)C(F)(F)C(F)(F)C(F)(F)C(F)(F)C(F)(F)C(F)(F)C(F)(F)F,outcome,[13],inactive
CCN(CC)CCO,outcome,[14],inactive
OCCCl,outcome,[7],inactive
COc1cc(C=O)cc2c1[C@H](COC(N)=O)[C@]1(OC(C)=O)ON2C[C@H]2[C@@H]1N2C(C)=O,outcome,[13],inactive
O=Cc1ccco1,outcome,[15],inactive
ClCCOCCCl,outcome,[1],inactive
N#CC(Br)Br,outcome,[11],inactive
C[C@]12C=CC3=C4CCC(=O)C=C4CC[C@H]3[C@@H]1CC[C@@H]2O,AC50,Adra2b (gene 24174),20.7 µM (active)
same,AC50,[10],25 µM (active)
Cc1ccc(N)c(N)c1,outcome,[4],inactive
Cn1cc(-c2ccccc2)c(=O)c(-c2cccc(C(F)(F)F)c2)c1,outcome,[14],inactive
Cc1cc(N=Nc2ccccc2C)ccc1N,outcome,[15],inactive
